Source: PubChem BioAssay (NCI)
This is part of a sample that, as a whole, favours compounds with a hit. Of some 79,000 tested, about 15% had one in any assay. Calls of active or inactive are those of the source. Rule as the data show it: active = growth inhibition above about 70%; inactive = the rest.

Assays:
[1] = NCI Yeast Anticancer Drug Screen. Data for the wt1 strain (AID 149);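 also: 0% = growth of vehicle-treated wt1 cultures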; details: S. cerevisiae wt1 strain (SPY 50644) growth inhibition, stronger effect = higher value
Method in brief: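 wt1 yeast, compound-treated; % growth inhibition vs vehicle control.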

[2] = NCI Yeast Anticancer Drug Screen. Data for the rad50EPP+ strain (AID 151);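 also: 0% = growth of vehicle-treated control cultures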; details: S. cerevisiae rad50 mutant strain, stronger effect = higher value
Method in brief: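 Yeast strain carrying rad50 alteration (rad50EPP+) exposed to compounds; growth inhibition measured relative to vehicle-treated controls.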

[3] = NCI Yeast Anticancer Drug Screen. Data for the mgt1 strain (AID 153); details: S. cerevisiae mgt1 mutant growth inhibition, stronger effect = higher value
Method in brief: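 Yeast mgt1 strain (DNA repair/cell-cycle alteration panel) exposed to compounds; growth inhibition measured relative to vehicle-treated controls.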

[4] = NCI Yeast Anticancer Drug Screen. Data for the rad50 strain (AID 155);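 also: 0% = growth of vehicle-only cultures of the same strain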; details: S. cerevisiae rad50 strain growth inhibition, stronger effect = higher value
Method in brief: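 Genetically altered yeast (DNA repair pathway); compound treatment; growth inhibition vs vehicle ctrl.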

[5] = NCI Yeast Anticancer Drug Screen. Data for the mec2-1 strain (AID 157); details: S. cerevisiae mec2-1 strain, stronger effect = higher value
Method in brief: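 mec2-1 yeast strain, carrying an alteration in DNA damage repair or cell cycle control, was exposed to compounds; growth inhibition was measured relative to vehicle-treated controls.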

[6] = NCI Yeast Anticancer Drug Screen. Data for the sgs1 mgt1 strain (AID 161);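 also: 0% = growth of cultures given vehicle only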; details: S. cerevisiae sgs1 mgt1 strain, stronger effect = higher value
Method in brief: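 Percent growth inhibition was derived by comparing compound-exposed mutant yeast with vehicle-exposed cultures. The strain carries alterations in DNA damage repair.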

[7] = NCI Yeast Anticancer Drug Screen. Data for the CLN2oe strain (AID 163);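 also: 0% = growth of vehicle-only control cultures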; details: S. cerevisiae CLN2oe strain, stronger effect = higher value
Method in brief: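 Yeast cells carrying a defined cell-cycle control alteration were exposed to test compounds. Growth inhibition was scored against vehicle-treated control cultures.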

[8] = NCI Yeast Anticancer Drug Screen. Data for the cln2 rad14 strain (AID 165);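 also: 0% = growth equal to vehicle treated cultures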; details: S. cerevisiae cln2 rad14 strain, stronger effect = higher value
Method in brief: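 Yeast carrying cln2 and rad14 alterations (cell cycle control and DNA damage repair) were exposed to compounds. Growth inhibition was measured against vehicle-treated controls.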

[9] = NCI Yeast Anticancer Drug Screen. Data for the bub3 strain (AID 167); details: S. cerevisiae bub3 mutant strain, stronger effect = higher value
Method in brief: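 Yeast carrying a defined mutation is treated with each compound, and growth is compared with that of vehicle-exposed cells to give inhibition.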

[10] = NCI Yeast Anticancer Drug Screen. Data for the wt2 strain (AID 169);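 also: 0% = growth of vehicle-treated yeast cultures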; details: S. cerevisiae wt2 strain growth inhibition, stronger effect = higher value
Method in brief: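 Yeast cells were exposed to test compounds, and growth inhibition was measured relative to vehicle-treated controls.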

[11] = NCI Yeast Anticancer Drug Screen. Data for the mlh1 strain (AID 171);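 also: 0% = growth of vehicle-treated control cultures of the same strain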; details: S. cerevisiae mlh1 strain growth inhibition, stronger effect = higher value
Method in brief: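 Yeast carrying a defined genetic alteration in DNA damage repair or cell cycle control were exposed to test compounds. Growth inhibition was measured relative to vehicle-treated controls.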

[12] = NCI Yeast Anticancer Drug Screen. Data for the sgs1 strain (AID 173);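 also: 0% = growth of vehicle-only control cultures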; details: S. cerevisiae sgs1 mutant, stronger effect = higher value
Method in brief: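 Yeast mutant strains carrying defined defects in DNA damage repair or cell cycle control were exposed to test compounds. Growth inhibition was scored against vehicle-treated controls.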

[13] = NCI Yeast Anticancer Drug Screen. Data for the mlh1 rad18 strain (AID 175); details: S. cerevisiae mlh1 rad18 strain growth inhibition, stronger effect = higher value
Method in brief: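 Growth inhibition of the yeast strain was measured after compound exposure and expressed relative to vehicle-treated controls. The strain carries defined defects in DNA damage repair.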

[14] = NCI Yeast Anticancer Drug Screen. Data for the rad18 strain (AID 177); details: S. cerevisiae rad18 mutant growth inhibition, stronger effect = higher value
Method in brief: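 Yeast carrying a defined DNA damage repair alteration were exposed to compounds. Growth inhibition was expressed relative to vehicle-treated controls.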

[15] = NCI Yeast Anticancer Drug Screen. Data for the rad14 strain (AID 159);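 also: 0% = growth of vehicle-treated control cultures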; details: S. cerevisiae rad14 strain growth inhibition, stronger effect = higher value
Method in brief: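 Test compounds were applied to a repair-deficient yeast strain. Its growth was then compared with that of cultures given vehicle alone, and inhibition was expressed relative to those controls.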

[16] = at 5.0 µM (retest, dose inferred, filed as 0.5)
[17] = at 50.0 µM (retest, dose inferred, filed as 5.0)

Measured: growth inhibition

COc1ccc(/C=C2\CCc3ccccc3C2=O)cc1OC
active: [1]; at 100.0 µM 88% | [3]; at 100.0 µM 89% | [4]; at 50.0 µM 83.3% | [4]; at 100.0 µM 82% | [5]; at 100.0 µM 90% | [6]; at 50.0 µM 84.8% | [7]; at 100.0 µM 92% | [9]; at 33.0 µM 76% | [9]; [17] 95% | [9]; at 50.0 µM 87.6% | [9]; at 100.0 µM 94% | [10]; at 100.0 µM 91% | [11]; at 33.0 µM 79% | [11]; at 100.0 µM 91% | [12]; at 100.0 µM 93% | [13]; [17] 91% | [14]; at 100.0 µM 88%
inactive: [1]; at 1.2 µM -13% | [1]; at 3.7 µM -2% | [1]; at 11.0 µM -11% | [1]; at 33.0 µM 24% | [2]; at 1.2 µM -24% | [2]; at 3.7 µM -26% | [2]; at 11.0 µM 1% | [2]; at 33.0 µM 32% | [2]; at 100.0 µM 40% | [3]; at 1.2 µM 2% | [3]; at 3.7 µM 5% | [3]; at 11.0 µM 21% | [3]; at 33.0 µM 67% | [4]; at 1.2 µM 3% | [4]; at 3.7 µM -2% | [4]; [16] 36% | [4]; at 11.0 µM -1% | [4]; at 33.0 µM 22% | [4]; [17] 51% | [5]; at 1.2 µM -36% | [5]; at 3.7 µM -8% | [5]; [16] -11% | [5]; at 11.0 µM -22% | [5]; at 33.0 µM 24% | [5]; [17] 66% | [5]; at 50.0 µM 60.3% | [6]; [16] 37% | [6]; [17] 68% | [7]; at 1.2 µM 21% | [7]; at 3.7 µM 22% | [7]; at 11.0 µM 29% | [7]; at 33.0 µM 37% | [8]; [16] 23% | [8]; [17] 48% | [8]; at 50.0 µM 60.9% | [9]; at 1.2 µM 24% | [9]; at 3.7 µM 29% | [9]; [16] 25% | [9]; at 11.0 µM 51% | [10]; at 1.2 µM -38% | [10]; at 3.7 µM -25% | [10]; at 11.0 µM -28% | [10]; at 33.0 µM 53% | [11]; at 1.2 µM 20% | [11]; at 3.7 µM 29% | [11]; at 11.0 µM 26% | [12]; at 1.2 µM -6% | [12]; at 3.7 µM -26% | [12]; at 11.0 µM -12% | [12]; at 33.0 µM 35% | [13]; [16] 10% | [13]; at 50.0 µM 63.5% | [14]; at 1.2 µM -20% | [14]; at 3.7 µM -10% | [14]; at 11.0 µM -18% | [14]; at 33.0 µM 19%

CC(C)(C(=O)NN)c1ccccc1
active: [1]; at 100.0 µM 78% | [2]; at 100.0 µM 85% | [4]; [17] 99% | [4]; at 100.0 µM 82% | [5]; [17] 95% | [5]; at 100.0 µM 83% | [6]; [17] 98% | [7]; at 100.0 µM 81% | [10]; at 100.0 µM 83% | [11]; at 100.0 µM 91% | [12]; at 33.0 µM 71% | [12]; at 100.0 µM 94% | [13]; [17] 99% | [14]; at 33.0 µM 70% | [14]; at 100.0 µM 92%
inactive: [1]; at 1.2 µM 2% | [1]; at 3.7 µM 9% | [1]; at 11.0 µM 34% | [1]; at 33.0 µM 52% | [2]; at 1.2 µM 4% | [2]; at 3.7 µM 25% | [2]; at 11.0 µM 52% | [2]; at 33.0 µM 68% | [4]; at 1.2 µM 3% | [4]; at 3.7 µM 5% | [4]; [16] 14% | [4]; at 11.0 µM 22% | [4]; at 33.0 µM 40% | [4]; at 50.0 µM 52.9% | [5]; at 1.2 µM 0% | [5]; at 3.7 µM 1% | [5]; [16] 11% | [5]; at 11.0 µM 24% | [5]; at 33.0 µM 53% | [5]; at 50.0 µM 9.5% | [15]; at 1.2 µM -1% | [15]; at 3.7 µM -4% | [15]; at 11.0 µM 3% | [15]; at 33.0 µM 21% | [15]; at 100.0 µM 58% | [6]; [16] 14% | [6]; at 50.0 µM 14.9% | [7]; at 1.2 µM -7% | [7]; at 3.7 µM -1% | [7]; at 11.0 µM 27% | [7]; at 33.0 µM 51% | [10]; at 1.2 µM 1% | [10]; at 3.7 µM 10% | [10]; at 11.0 µM 28% | [10]; at 33.0 µM 42% | [11]; at 1.2 µM 3% | [11]; at 3.7 µM 5% | [11]; at 11.0 µM 21% | [11]; at 33.0 µM 46% | [12]; at 1.2 µM 0% | [12]; at 3.7 µM 13% | [12]; at 11.0 µM 41% | [13]; [16] 63% | [13]; at 50.0 µM 62.9% | [14]; at 1.2 µM 2% | [14]; at 3.7 µM 8% | [14]; at 11.0 µM 46%
